Assay results published in PubChem BioAssay.
Active and inactive are the calls of the source.

How the values were obtained:
[1] = E. coli DRC41 culture turbidity changes, primary screen, E. coli filamentation inducer project, strain DRC41, OD650, 48 h (AID 1152);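 also: E. coli MC1000 strain DRC41 lacking acrAB efflux pump and sulA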; conditions: E. coli DRC41 (acrAB sulA), higher = more signal, called active from +8 up or from −8 down
[2] = small-molecule binders of probe aLefty1, primary screen, biochemical, small-molecule microarray, 635/667 nm fluorescence (AID 1153); conditions: higher = more signal;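 also: score merges spot fluorescence with signal-to-noise ratio from the scanned slide images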
[3] = PSAC antagonists in infected red cells, primary screen, cell-based, P. falciparum Indochina, OD700, 1 h (AID 1154); conditions: P. falciparum Indochina infected RBC osmotic lysis, higher = more signal, called active from +8 up or from −8 down
[4] = PSAC antagonists in infected red cells, primary screen, cell-based, P. falciparum Indochina, OD700, 2 h (AID 1155);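 also: lysis reports solute entry through the parasite surface anion channel PSAC; channel blockers reduce lysis of infected cells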; conditions: P. falciparum Indochina infected erythrocytes, osmotic lysis OD700; higher = more signal, called active from +8 up or from −8 down
[5] = osmotic lysis modulators in infected erythrocytes, primary screen, PSAC antagonist project, cell-based, P. falciparum Indochina, OD700, 3 h (AID 1156); conditions: higher = more signal, called active from +8 up or from −8 down
[6] = PSAC antagonists in infected red cells, primary screen, cell-based, P. falciparum Indochina, OD700, 18 h (AID 1157); conditions: P. falciparum Indochina infected erythrocytes, osmotic lysis OD700, 18 h; higher = more signal, called active from +8 up or from −8 down
[7] = modulators of S6 phosphorylation in cells, primary screen, cell-based, A549, cytoblot, luminescence, serum-stimulated (AID 1158); conditions: A549 phospho-S6 cytoblot, 5 h, higher = more signal;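 also: serum-stimulated A549 lung adenocarcinoma cells; signal is phosphorylated S6 detected by cytoblot immunostaining with HRP secondary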
[8] = target: NADPH oxidase 2 (Homo sapiens) (UniProt P04839); assay: NOX2-dependent H2O2 signal modulators, primary screen, NOX inhibitor project, cell-based, HEK293-NOX2, PMA-stimulated, Amplex Red fluorescence (AID 1159); conditions: 45 min, higher = more signal, called active from +8 up or from −8 down; also: test concentration not given here
[9] = target: NADPH oxidase 4 (Homo sapiens) (UniProt Q9NPH5); assay: NOX4-dependent H2O2 signal modulators, primary screen, NOX inhibitor project, cell-based, HEK293-NOX4, tetracycline-induced, Amplex Red fluorescence (AID 1160); conditions: 45 min, higher = more signal, called active from +8 up or from −8 down
[10] = target: NADPH oxidase 5 (Homo sapiens) (UniProt Q96PH1); assay: NOX5-dependent H2O2 signal modulators, primary screen, NOX inhibitor project, cell-based, HEK293-NOX5, Amplex Red fluorescence (AID 1161); conditions: HEK293-NOX5, ionomycin, 45 min, higher = more signal
[11] = A549 cell viability effects, profiling panel, calcein-AM fluorescence, 48 h, basal (AID 1162); conditions: higher = more signal; also: test concentration not given here
[12] = adipocyte viability effects, profiling panel, cell-based, 3T3-L1 adipocytes, calcein-AM fluorescence, 48 h, basal (AID 1163); conditions: 3T3-L1 adipocytes viability, higher = more signal; also: test concentration not given here
[13] = HepG2 cell viability effects, profiling panel, calcein-AM fluorescence, 48 h, basal (AID 1164); conditions: higher = more signal; also: test concentration not given here
[14] = MM1S cell viability effects, profiling panel, calcein-AM fluorescence, 48 h, basal (AID 1165); conditions: higher = more signal;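 also: viability of MM1S multiple myeloma cells under basal unstimulated conditions; test concentration not given here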
[15] = basal RPMI8226 viability, no added stimulus, profiling panel, cell-based, calcein-AM fluorescence, 48 h, PK04 Diversity Set (AID 1166); conditions: RPMI8226 myeloma viability, higher = more signal;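 also: cells grown under basal conditions without added stimulus; test concentration not given here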
[16] = basal HepG2 mitochondrial membrane potential changes, profiling panel, cell-based, JC-1 fluorescence, 24 h, 100 nL compound (AID 1167); conditions: higher = more signal; also: test concentration not given here
[17] = basal 3T3-L1 adipocyte mitochondrial potential changes, profiling panel, cell-based, JC-1 fluorescence, 3T3-L1 adipocytes, 24 h, 100 nL compound (AID 1168); conditions: JC-1 mitochondrial fluorescence, higher = more signal, called active from +8 up or from −8 down; also: test concentration not given here
[18] = basal RPMI8226 mitochondrial membrane potential changes, profiling panel, cell-based, JC-1 fluorescence, 24 h, 100 nL compound (AID 1169); conditions: RPMI8226 myeloma, JC-1 mitochondrial potential fluorescence, higher = more signal; also: test concentration not given here
[19] = basal MM1S mitochondrial membrane potential changes, profiling panel, cell-based, JC-1 fluorescence, 24 h, 100 nL compound (AID 1170); conditions: higher = more signal; also: test concentration not given here
[20] = A549 lung cancer cell viability effects, profiling panel, resazurin fluorescence, 24 h, PK04 Diversity Set (AID 1171); conditions: higher = more signal, called active from +8 up or from −8 down; also: test concentration not given here

Chain of NADPH oxidase 2 (Homo sapiens) (P04839 whole entry, looked up): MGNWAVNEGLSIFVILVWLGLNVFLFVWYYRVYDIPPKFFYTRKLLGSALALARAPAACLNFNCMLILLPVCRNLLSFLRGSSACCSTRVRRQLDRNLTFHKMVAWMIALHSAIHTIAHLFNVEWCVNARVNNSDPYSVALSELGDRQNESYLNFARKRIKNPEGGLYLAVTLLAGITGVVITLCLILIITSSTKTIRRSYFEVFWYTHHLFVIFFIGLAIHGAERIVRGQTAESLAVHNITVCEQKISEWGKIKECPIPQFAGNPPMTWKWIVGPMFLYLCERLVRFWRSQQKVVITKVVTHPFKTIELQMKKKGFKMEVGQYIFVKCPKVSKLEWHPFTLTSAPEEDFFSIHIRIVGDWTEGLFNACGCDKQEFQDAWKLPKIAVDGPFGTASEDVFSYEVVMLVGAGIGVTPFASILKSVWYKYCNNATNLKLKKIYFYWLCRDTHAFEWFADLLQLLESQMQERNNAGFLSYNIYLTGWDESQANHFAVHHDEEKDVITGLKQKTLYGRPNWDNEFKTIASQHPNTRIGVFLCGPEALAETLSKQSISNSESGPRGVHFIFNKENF
Chain of NADPH oxidase 4 (Homo sapiens) (Q9NPH5 whole entry, looked up): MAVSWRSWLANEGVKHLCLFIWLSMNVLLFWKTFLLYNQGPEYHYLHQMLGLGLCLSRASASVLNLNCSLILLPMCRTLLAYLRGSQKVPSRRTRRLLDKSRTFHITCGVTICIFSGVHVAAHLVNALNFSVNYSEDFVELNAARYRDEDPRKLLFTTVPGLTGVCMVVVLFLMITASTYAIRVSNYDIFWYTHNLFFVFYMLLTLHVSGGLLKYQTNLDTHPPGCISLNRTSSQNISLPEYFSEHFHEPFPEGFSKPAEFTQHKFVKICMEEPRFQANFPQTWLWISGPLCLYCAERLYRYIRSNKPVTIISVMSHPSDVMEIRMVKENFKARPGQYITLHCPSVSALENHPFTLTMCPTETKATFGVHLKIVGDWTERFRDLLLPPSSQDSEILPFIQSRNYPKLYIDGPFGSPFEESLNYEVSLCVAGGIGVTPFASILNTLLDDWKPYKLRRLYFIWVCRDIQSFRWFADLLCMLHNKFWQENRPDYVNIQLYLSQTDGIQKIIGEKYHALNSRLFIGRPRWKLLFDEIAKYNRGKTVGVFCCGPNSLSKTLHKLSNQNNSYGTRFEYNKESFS
Chain of NADPH oxidase 5 (Homo sapiens) (Q96PH1 whole entry, looked up): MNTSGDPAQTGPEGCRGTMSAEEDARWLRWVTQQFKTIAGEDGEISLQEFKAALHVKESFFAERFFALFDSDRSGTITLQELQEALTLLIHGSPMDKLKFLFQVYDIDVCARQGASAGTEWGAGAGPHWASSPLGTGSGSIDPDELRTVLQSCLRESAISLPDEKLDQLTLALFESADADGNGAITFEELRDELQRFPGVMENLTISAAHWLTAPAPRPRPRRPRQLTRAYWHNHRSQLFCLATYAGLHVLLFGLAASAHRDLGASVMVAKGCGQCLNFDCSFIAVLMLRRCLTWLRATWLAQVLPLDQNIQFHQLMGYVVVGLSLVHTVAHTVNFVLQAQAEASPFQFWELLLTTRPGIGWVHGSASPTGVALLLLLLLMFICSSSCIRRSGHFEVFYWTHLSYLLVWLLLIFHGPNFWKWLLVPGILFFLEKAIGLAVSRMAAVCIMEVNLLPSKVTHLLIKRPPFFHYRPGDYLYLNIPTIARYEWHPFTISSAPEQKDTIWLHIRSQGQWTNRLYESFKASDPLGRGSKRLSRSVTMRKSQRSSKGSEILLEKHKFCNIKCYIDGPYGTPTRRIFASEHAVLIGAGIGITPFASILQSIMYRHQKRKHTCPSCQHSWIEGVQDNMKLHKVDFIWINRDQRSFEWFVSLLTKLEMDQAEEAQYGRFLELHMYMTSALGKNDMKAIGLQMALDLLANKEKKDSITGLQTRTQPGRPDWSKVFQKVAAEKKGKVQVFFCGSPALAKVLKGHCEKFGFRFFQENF

| SMILES | z-score [1] | composite z-score [2] | z-score [3] | z-score [4] | z-score [5] | z-score [6] | z-score [7] | z-score [8] | z-score [9] | z-score [10] | z-score [11] | z-score [12] | z-score [13] | z-score [14] | z-score [15] | z-score [16] | z-score [17] | z-score [18] | z-score [19] | z-score [20] |
| --- | --- | --- | --- | --- | --- | --- | --- | --- | --- | --- | --- | --- | --- | --- | --- | --- | --- | --- | --- | --- |
| CC(=O)n1cc(C(O)C2C=CC3C(=O)N(c4ccccc4)C(=O)C3N2Nc2ccccc2)c2ccccc21 (stereo not given) | -1.45 (inactive) | 0.681 | 20.1 (active) | 2.76 (inactive) | 1.12 (inactive) | -0.568 (inactive) | 1.32 | -3.07 (inactive) | -4.86 (inactive) | -4.68 | -0.8 | 0.174 | 0.374 | -1.06 | -1.19 | -2.16 | -0.349 (inactive) | -0.502 | -0.969 | -1.05 (inactive) |
| CN1C2C=C(CCCO)C(C3C(=O)N(C(N)=O)C(=O)C32)C1c1cccs1 (stereo not given) | -0.214 (inactive) | -0.101 | 1.12 (inactive) | 0.273 (inactive) | 0.13 (inactive) | 0.431 (inactive) | -0.633 | 0.824 (inactive) | -0.845 (inactive) | 0.259 | -0.452 | -0.086 | -0.099 | -0.542 | 0.204 | -0.742 | -1 (inactive) | 1.17 | -0.0274 | -0.268 (inactive) |
| C=CCOC(=O)[C@H]1[C@@H]2C(=O)O[C@@H](c3ccccc3)[C@@H](c3ccccc3)N2[C@@H](c2ccc(OCCOC(=O)[C@H]3C[C@H]4C(=O)N[C@@H](Cc5ccccc5)C(=O)N4[C@H]3c3cccc(OCCO)c3)cc2)[C@]12C(=O)Nc1ccc(I)cc12 | -0.386 (inactive) | 1.29 | 0.977 (inactive) | 0.856 (inactive) | -0.874 (inactive) | 0.84 (inactive) | -0.28 | 2.07 (inactive) | 1.35 (inactive) | 1.52 | -0.894 | -0.532 | 0.933 | -0.234 | -0.766 | -1.54 | -0.346 (inactive) | -0.713 | -1.41 | -0.461 (inactive) |
| CN(C)C(=O)[C@@]1(Cc2ccccc2N=[N+]=[N-])COC(c2ccc(OCCCO)cc2)=N1 | 1.92 (inactive) | -0.781 | 26.3 (active) | 6.99 (inactive) | 3.43 (inactive) | 1.23 (inactive) | 0.685 | -1.99 (inactive) | -0.103 (inactive) | -1.82 | 1.69 | -0.541 | 1.32 | -0.257 | 0.192 | 1.4 | 0.0922 (inactive) | -0.934 | -1.23 | 0.325 (inactive) |
| CC(C)NC(=O)[C@@]1(C)c2ccccc2C(=O)N(C(C)C)[C@H]1c1ccc(CO)cc1 | -0.508 (inactive) | -0.0699 | 1.21 (inactive) | 0.547 (inactive) | 0.702 (inactive) | 0.255 (inactive) | 0.0605 | -0.0231 (inactive) | 0.375 (inactive) | 0.222 | -0.619 | 0.545 | -0.335 | 0.608 | 0.0593 | 0.313 | -0.527 (inactive) | 0.713 | 1.32 | -0.271 (inactive) |
| CC(C)(C)OC(=O)CC[C@]1(C(=O)O)N=C(c2ccc(OCCCO)cc2)O[C@H]1c1ccccc1CN=[N+]=[N-] | 0.59 (inactive) | 0.0355 | 16.3 (active) | 1.36 (inactive) | 0.0614 (inactive) | 0.594 (inactive) | 0.172 | 0.433 (inactive) | 1.01 (inactive) | 1 | 0.61 | -0.788 | 0.682 | 0.519 | 0.375 | 1.43 | 1.05 (inactive) | -0.697 | -0.738 | -0.245 (inactive) |
| C#CCNC(=O)[C@H](Cc1ccccc1)NC(=O)[C@@H](N=[N+]=[N-])C(C)C | 0.367 (inactive) | -0.145 | 0.0059 (inactive) | 0.705 (inactive) | 0.0901 (inactive) | 0.405 (inactive) | -0.52 | 0.291 (inactive) | -0.18 (inactive) | 0.323 | -0.447 | -0.804 | 0.0785 | 0.579 | 0.116 | -0.266 | -0.503 (inactive) | -0.205 | 0.254 | 0.903 (inactive) |
| CN(C)CCCNC(=O)[C@@H]1c2ccccc2C(=O)N(Cc2ccc(OC(F)(F)F)cc2)[C@H]1c1ccc(CO)cc1 | 0.532 (inactive) | 0.197 | 2.04 (inactive) | 0.81 (inactive) | 3 (inactive) | 0.891 (inactive) | 0.0342 | 0.799 (inactive) | 0.237 (inactive) | 1.44 | 1.71 | 1.91 | -0.0979 | 0.584 | -2.39 | 3.72 | -0.463 (inactive) | -0.114 | -1.13 | 0.989 (inactive) |
| COc1ccc(NC(=O)O[C@H]2[C@H](OC(=O)Nc3ccc4c(c3)OCO4)[C@@H](OC(=O)Nc3ccc4c(c3)OCO4)[C@@H](OC)O[C@@H]2CO)cc1 | 0.898 (inactive) | 0.33 | 5.81 (inactive) | 1.13 (inactive) | 0.081 (inactive) | 0.521 (inactive) | -0.182 | -3.33 (inactive) | -0.666 (inactive) | -2.16 | -1.11 | -0.0868 | -1.67 | -1.44 | -0.7 | 0.818 | 0.533 (inactive) | -0.628 | -0.786 | 0.441 (inactive) |
